Assay results: PubChem BioAssay AID624263 (National Center for Advancing Translational Sciences (NCATS), 2012)
Where “and” joins values, the source holds several entries; their conditions need not be identical. Equal entries are not always repeated. In all, about 410,000 compounds went through this assay and about 820 (0.2%) were called active. Not shown: some 2% with an inconclusive outcome. Calls follow the shape of the dose curve; as a rule, active = well fitted activation curve with a large enough effect; inconclusive = small, poorly fitted or top-dose-only effect; inactive = flat fitted curve, though single readings scatter; cell line not stated here. Shown is part of a subset that was picked to be rich in actives. Where a structure was tested more than once in an assay, its records may differ in their call.

Experiment: A Quantitative High throughput Screen to Identify Chemical Modulators of PINK1 Expression; also: nearly all actives have a fitted effect of over 65% in size; as to activation (PINK1 increase): % of control where 0% means no effect
Conditions: PINK1 immunofluorescence, high-content cytometry, 24 h; series mostly up to 76.6 µM; activation (PINK1 increase): at the top concentration
From the text: The overall goal of this project is to develop new tools for understanding and treating the mitochondrial basis for neurodegenerative disease such as Parkinson's disease (PD). The PINK1 campaign was developed from recent data pointing towards mitochondrial dysfunction as a major contributor to dopaminergic neuron loss. The discovery of PINK1/Parkin mediated mitophagy has highlighted the potential for mitochondrial quality control as a novel target for therapeutic intervention. […] A second aim of this project is the development of chemical probes to study the mechanics of mitochondrial quality control. As the PINK1/Parkin mitophagy pathway is a relative recent discovery, no specific chemical probes are available that modulate the process. Presently, only crude tools that cause nonspecific mitochondrial damage are available. To advance the understanding of mitophagy, specific, well characterized chemicals that target various steps of mitophagy regulation need to be developed. New chemical probes may have the ability to dynamically manipulate mitophagy in model organisms such as rodents and zebrafish, advancing our understanding of the process in development and disease. This HTS campaign seeks to discover an activator of PINK1 expression by modulation at the level of post-translational processing.
The PINK1 assay determines the amount and localization of PINK1 protein in a cell using a combination of immunofluorescence and cell staining. The goal of the assay is to determine small molecules that can increase the expression of Pink1 on or inside the cell's mitochondria (ideally without mitochondrial depolarization) using a stable cell line. Since PINK1 protein is rapidly degraded in un-perturbed cells, compounds that induce the enhancement of PINK1 protein expression are identified by determining PINK1 immunofluorescence in conjunction with a mitochondrial, cell, and nuclear marker post fixation. To facilitate rapid high content screening, the primary assay is run in a decision-based HTS mode where compound titration data collected by laser-scanning microplate cytometers is processed and only promising compound series are passed off for high content drill down.
1 Add cells to black, clear-bottom, low-base 1536-well plates 6 uL (250 cells/well)
2 Incubate in TC incubator (12 hours)
3 Pin compounds or DMSO controls 23 nL (5 concentrations per compound set)
4 Dispense CCCP to control columns
5 Incubate in TC incubator 24 hours
6 Aspirate media and fix cells (5 uL of fixative containing nuclear dye)
7 Incubate 15 minutes at RT
8 Wash in PBSTween (12 uL/well)
9 Wash in PBSTriton (12 uL/well)
10 Aspirate wash and add Blocking buffer (4 uL/well)
12 Aspirate block and add primary antibodies 3.5 (uL/well)
13 Incubate 12 hours at 10 degrees C
14 Wash in PBSTween-20 two times (12 uL/well)
15 Aspirate wash and add secondary antibodies (12 uL/well)
17 Wash in PBSTween (12 uL/well)
18 Wash in PBSTween with cell stain (12 uL/well)
19 Read plates on Acumen EX3 and determine Wells2Cells coordinates
Potency is read from the fitted curve at half-maximal effect.

Activation (PINK1 increase), inactive:
O=C(c1cc(C(F)(F)F)cc(C(F)(F)F)c1)N1CCC[C@@]2(CCN(c3ccccn3)C2)C1 1.27%
O=C(NCCCNc1ccc([N+](=O)[O-])cc1Cl)c1ccccc1F -0.842%
COc1cc2nc(Cl)nc(NC3CC3)c2cc1OC 1.67%
CCOc1ccc(CCNC(=O)c2csc3c2CCCCC3)cc1 2.82%
O=C(CSc1nc2cc3c(cc2c(=O)n1CCC1=CCCCC1)OCO3)NCc1ccco1 11.5%
COc1ccc(/C=C/c2ccccn2)cc1OC 1.64%
CN1CCN(c2ncc3nc(-c4ccc(Cl)cc4)c(=O)n(-c4ccccc4)c3n2)CC1 3.94%
CCCCn1c(SCC(=O)N2CCOCC2)nc2c1c(=O)n(C)c(=O)n2C 2.85%
COc1ccccc1-c1ccnc(-n2ncc(C(=O)NCCc3ccncc3)c2C)n1 1.69%
COc1ccc2c(c1)CCc1cnc(-n3ncc(C(=O)NCc4cccnc4)c3C3CC3)nc1-2 0.559%
COC(=O)C1CCCCN1Cc1ccc2c(c1)CN(Cc1cc(OC)c3c(c1)OCO3)CCO2 (configuration not stated) 0.531%
OC(CBr)C[n+]1cccc2cc(Br)ccc21 (configuration not stated) -0.654%
COc1ccc(CN2CCOc3c(cc(-c4ncc(C(F)(F)F)cc4Cl)cc3OCC3CCCO3)C2)c(O)c1 (configuration not stated) 0.559%
CCN(CC)/[N+]([O-])=N/OCOC(=O)Cc1c(C)n(C(=O)c2ccc(Cl)cc2)c2ccc(OC)cc12 -1.4%
COC(=O)[C@@H]1C[C@H](NC(=O)c2ccccc2C(F)(F)F)CN1Cc1cccc(O)c1 0.0682%
COc1ccc(F)c(CN2CCC3(CCC(CNC(=O)c4ccn(C)n4)O3)CC2)c1 (configuration not stated) -0.704%
CCOC(=O)c1ccc(NC(=O)c2csc3c2CCCCC3)cc1 3.73%
COc1cc(=O)n2c(c1C(=O)N(C)Cc1nonc1C)CCN(C(=O)c1ccc(C)cc1C)CC2 -0.189%
COc1ccc(C(=O)N2CCC3(CC2)CCN(c2ccccn2)CC3)cc1 -0.552%
COc1cccc(CN2CCC3(CC2)c2ccccc2[C@@H](NC(=O)c2ccccc2OC)[C@@H]3O)c1 2.04%
O=C1CCN(Cc2ccc(-c3ccccc3)cc2)CCN1Cc1ccccn1 0.935%
CC(O)(COc1ccccc1)c1ccc2c(c1)CN(Cc1cn[nH]c1-c1ccc(F)cc1)CCO2 (configuration not stated) -0.0916%
COc1cc(OC)c(/C=C/c2ccnc3ccccc23)c(OC)c1 8.99%
c1ccc(CN2CCN(Cc3ccc4c(c3)CN(Cc3c[nH]c5ccccc35)CCO4)CC2)nc1 -1.03%
CN(C)C(=O)[C@@H]1C[C@@H](Sc2nc3ccccc3[nH]2)CN1Cc1ccc(Cl)cc1 -0.905%
Cc1c(S(=O)(=O)O)oc2c1C(=O)C(=O)c1c-2ccc2c1CCCC2(C)C -0.627%
COCCn1c(=O)c(-c2ccc(OC)cc2)nc2cnc(Oc3cccc(Cl)c3)nc21 1.63%
CC(/C=C/c1ccco1)=N/NC(=O)C1COc2ccccc2O1 (configuration not stated) 9.76%
O=C(c1cccnc1)N1CCN(S(=O)(=O)c2cccs2)CC1 0.0275%
COc1ccc2[nH]cc(CCNc3ncnc4ccc(-c5ccc(C(=O)N(C)C)cc5)cc34)c2c1 1.44%
O=C(CCc1ccccc1)Nc1ccc(NC(=O)C2CCCCC2)nc1 9.37%
CCC1(C2CCN(Cc3cccnc3)CC2)NC(=O)N(CC2COc3ccccc3O2)C1=O (configuration not stated) -0.0745%
CCC1CN(CCNC(=O)c2cccc(C)n2)Cc2cc(OC)ccc2O1 (configuration not stated) 0.509%
O=C1COc2ccc(-c3csc(-c4ccc(Cl)cc4)n3)cc2N1 5.95%
COc1ccc(CCNc2ncnc3sc(C(=O)N4CCCC4)c(C)c23)cc1OC -0.358%
CCOc1ccc2nc(N3CCCN(CCCn4cccn4)CC3)nc(C)c2c1 -0.633%
CC(C)c1cc(C(=O)N2CCOc3ccc(CN4CCC(Oc5cccnc5)CC4)cc3C2)n[nH]1 0.462%
FC(F)(F)c1cccc(-c2cn[nH]c2C2CCCN(Cc3cccn3-c3ccccn3)C2)c1 (configuration not stated) 1.02%
CN(C)c1ccc(CN2CCOc3ccc(CN4CCC(O)(c5cccnc5)CC4)cc3C2)cc1 -0.177%
CCOC(=O)N1CCN(Cc2ccc3c(c2)CN(C(=O)c2cccc(-n4cccn4)c2)CCO3)CC1 -0.805%
COCC1CCCN(Cc2ccc3c(c2)CN(C(=O)c2ccnn2C)CCO3)C1 (configuration not stated) 0.143%
CCOC(=O)N1CCC(N2CCOc3ccc(CN4CCC(O)(c5cccnc5)CC4)cc3C2)CC1 0.385%
CC(=O)c1ccc(NC(=O)CSc2nnc(NC(=O)Nc3ccccc3)s2)cc1 -0.057%
O=C(CSc1nc2ccccc2c(=O)n1CCCO)NC1CC1 0.89%
O=c1c(CN2CCOc3ccc(CN4CCC(Oc5cccnc5)CC4)cc3C2)coc2ccccc12 -0.312%
CC(=O)N1CCC(N(C(=O)Nc2ccc(Cl)cc2)C(C)C)CC1 0.539%
COc1ccccc1-c1ccc(C(=O)N(C)C(C)c2ccon2)c(N2CCN(c3ccccc3F)CC2)n1 (configuration not stated) 1.15%
O=C(c1cccc(Cn2cccn2)c1)N1CCOc2c(cc(-c3csc4ccccc34)cc2OC2CCOC2)C1 (configuration not stated) 0.191%
O=C(CNc1cccc(S(=O)(=O)N2CCCCC2)c1)Nc1ccccc1F 0.781%
CCCCN(C)c1nnc(NC(=O)Nc2ccc(Br)c(C)c2)s1 0.951%
CC(=O)c1ccc(F)c(-c2cc(C)cc3c2OC(CNC(=O)Cc2c[nH]c4ccccc24)C3)c1 (configuration not stated) -0.04%
O=C(CCN1Cc2ccccc2OC(c2ccccc2)C1)N[C@@H]1CS(=O)(=O)C[C@H]1O (some centres not stated) -0.62%

Potency, inactive and 28.2 µM (active):
O=C(Nc1nnc(S(=O)(=O)N2CCCCCC2)s1)c1cccc(Br)c1

Potency, inactive:
O=C(Nc1nnc(S(=O)(=O)N2CCOCC2)s1)c1cccc(Br)c1

Potency, active:
O=c1c2ccccc2nc2n1C1(CCCCC1)Cc1ccccc1-2 4.47 µM
C=CCN(CC=C)S(=O)(=O)c1ccc(C(=O)Nc2sc3c(c2C(N)=O)CCCCC3)cc1 10 µM
CC12CCC(C(=O)N(CCC#N)CCC#N)(CC1=O)C2(C)C (configuration not stated) 5.01 µM
Cc1ccc(NC(=O)Nc2nnc(-c3ccncc3)s2)cc1 15.8 µM
COc1ccc(C2=NOC(C(=O)NCc3ccco3)C2)cc1OC (configuration not stated) 12.6 µM
COc1ccc2cc(-c3nc(Cl)c4c5c(sc4n3)CC(C)CC5)c(=O)oc2c1 (configuration not stated) 15.8 µM
CCCOc1ccc(F)cc1-c1cc(C(=O)Nc2ccc(F)c(Cl)c2)[nH]n1 39.8 µM
Oc1c(Cl)cc(Cl)c(Cl)c1Cc1c(O)c(Cl)cc(Cl)c1Cl 2.82 µM
O=[N+]([O-])c1ccc(NS(=O)(=O)c2ccccc2)c(Cl)c1 39.8 µM
CC(C)S(=O)(=O)c1csc(NC(=O)Nc2ccc(Cl)cc2)c1Cl 15.8 µM
CCc1ccc2c(c1)cc(CN(C(=S)Nc1ccccc1Cl)C1CC1)c1nnnn12 12.6 µM
O=C(CCCn1c(SCC(=O)c2ccc(F)cc2)nc2ccccc2c1=O)NCc1ccco1 15.8 µM
O=C(NN=Cc1ccccc1O)NN=Cc1ccccc1O 0.891 µM
